From the supplement of paper PMC8007513
Where a name gives a salt, the structure may show the parent alone. ± gives the standard error. About 130 (10%) of roughly 1,300 compounds showed an effect of 50% or more. This is one part of a sample in which strong results are shown more often than they occur.

Test system: Trichoderma virens ATCC 9645
Assay: growth yield (OD600) with compound + IPBC relative to untreated control; higher = less growth inhibition
Conditions: compound concentration: 100 uM, IPBC concentration: 200 ng/ml
Outline: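 Growth appears as means of duplicate screens, relative to the control containing neither agent. To obtain it, OD600 was read on a BioTek EL800 at 40 h and 72 h. The cultures were 100 μl aliquots in 96-well plates at 30 °C, holding Trichoderma virens ATCC 9645 spores at 15,000 spores ml^−1 in potato dextrose broth, library compounds at 100 μM final, and, in some wells, a biocide at 200 ng ml^−1.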

SMILES | growth yield (40 h) | growth yield (72 h)
CN1CCN(CCCN2c3ccccc3Sc3ccc(C(F)(F)F)cc32)CC1 [Trifluoperazine dihydrochloride] + CCCCNC(=O)OCC#CI [3-iodo-2-propynyl butylcarbamate (IPBC)] | 4.45 ± 0.95% | 3.46 ± 0.1%
CN1CCOC(c2ccccc2)c2ccccc2C1 (stereo not drawn) [Nefopam hydrochloride] + CCCCNC(=O)OCC#CI [3-iodo-2-propynyl butylcarbamate (IPBC)] | 83.4 ± 1.1% | 93.1 ± 1.1%
CC(=O)OCC1=C(C(=O)O)N2C(=O)[C@@H](N)[C@H]2SC1 [Cephalosporanic acid, 7-amino] + CCCCNC(=O)OCC#CI [3-iodo-2-propynyl butylcarbamate (IPBC)] | 85.1 ± 3.8% | 94.6 ± 3.1%
CC(=O)c1ccc2c(c1)N(CCCN1CCC(CCO)CC1)c1ccccc1S2 [Piperacetazine] + CCCCNC(=O)OCC#CI [3-iodo-2-propynyl butylcarbamate (IPBC)] | 55% | 94.8%
Nc1cc(C(Cl)=C(Cl)Cl)c(S(N)(=O)=O)cc1S(N)(=O)=O [Clorsulon] + CCCCNC(=O)OCC#CI [3-iodo-2-propynyl butylcarbamate (IPBC)] | 86.4 ± 2.2% | 90.8 ± 3.1%
CNCCCN1c2ccccc2CCc2ccccc21 [Desipramine hydrochloride] + CCCCNC(=O)OCC#CI [3-iodo-2-propynyl butylcarbamate (IPBC)] | 70.4 ± 1.4% | 93.5 ± 3.4%
OCCN1CCN(CCCN2c3ccccc3Sc3ccc(C(F)(F)F)cc32)CC1 [Fluphenazine dihydrochloride] + CCCCNC(=O)OCC#CI [3-iodo-2-propynyl butylcarbamate (IPBC)] | 2.86% | 2.31 ± 0.21%
N=C(N)NCCN1CCCCCCC1 [Guanethidine sulfate] + CCCCNC(=O)OCC#CI [3-iodo-2-propynyl butylcarbamate (IPBC)] | 81.3 ± 4.1% | 90.2 ± 4.4%
CC[C@H]1OC(=O)C[C@@H](O)[C@H](C)[C@@H](O[C@@H]2O[C@H](C)[C@@H](O[C@H]3C[C@@](C)(O)[C@@H](O)[C@H](C)O3)[C@H](N(C)C)[C@H]2O)[C@@H](CC=O)C[C@@H](C)C(=O)/C=C/C(C)=C/[C@@H]1CO[C@@H]1O[C@H](C)[C@@H](O)[C@@H](OC)[C@H]1OC [Tylosin] + CCCCNC(=O)OCC#CI [3-iodo-2-propynyl butylcarbamate (IPBC)] | 95.3 ± 7.9% | 95.1 ± 3%
CN(C)C(=N)NC(=N)N [Metformin hydrochloride] + CCCCNC(=O)OCC#CI [3-iodo-2-propynyl butylcarbamate (IPBC)] | 85.9 ± 4.9% | 88 ± 2.2%
CC(=O)N[C@@H](CC(=O)N[C@@H](CCC(=O)O)C(=O)O)C(=O)O [Spaglumic acid] + CCCCNC(=O)OCC#CI [3-iodo-2-propynyl butylcarbamate (IPBC)] | 95.6 ± 7.3% | 95.1 ± 7%
NS(=O)(=O)c1cc2c(cc1Cl)N=CNS2(=O)=O [Chlorothiazide] + CCCCNC(=O)OCC#CI [3-iodo-2-propynyl butylcarbamate (IPBC)] | 102.6 ± 0.32% | 106 ± 2.8%
CC(C)NC[C@@H](O)COc1ccc(CC(N)=O)cc1 [(R)-(+)-Atenolol] + CCCCNC(=O)OCC#CI [3-iodo-2-propynyl butylcarbamate (IPBC)] | 101 ± 2.1% | 98.48 ± 0.52%
CN(C)CCCN1c2ccccc2Sc2ccccc21 [Promazine hydrochloride] + CCCCNC(=O)OCC#CI [3-iodo-2-propynyl butylcarbamate (IPBC)] | 71.95 ± 0.16% | 90.8 ± 3.8%
CN(C)CCCN1c2ccccc2Sc2ccc(C(F)(F)F)cc21 [Triflupromazine hydrochloride] + CCCCNC(=O)OCC#CI [3-iodo-2-propynyl butylcarbamate (IPBC)] | 46.4 ± 2.9% | 81.3 ± 4.3%
CC(CN(C)C)CN1c2ccccc2CCc2ccccc21 (stereo not drawn) [Trimipramine maleate salt] + CCCCNC(=O)OCC#CI [3-iodo-2-propynyl butylcarbamate (IPBC)] | 75.1 ± 0.79% | 93.97 ± 0.84%
CN(C)CCCN1c2ccccc2CCc2ccccc21 [Imipramine hydrochloride] + CCCCNC(=O)OCC#CI [3-iodo-2-propynyl butylcarbamate (IPBC)] | 81 ± 1.9% | 96.28 ± 0.21%
CCOc1ccc(Cc2nccc3cc(OCC)c(OCC)cc23)cc1OCC [Ethaverine hydrochloride] + CCCCNC(=O)OCC#CI [3-iodo-2-propynyl butylcarbamate (IPBC)] | 55 ± 2.2% | 82.3 ± 2.2%
OC(CCCN1CCCCC1)(c1ccccc1)c1ccccc1 [Diphenidol hydrochloride] + CCCCNC(=O)OCC#CI [3-iodo-2-propynyl butylcarbamate (IPBC)] | 89.4 ± 2.4% | 96.7 ± 3.4%
COC[C@@H](NC(C)=O)C(=O)NCc1ccccc1 [Lacosamide] + CCCCNC(=O)OCC#CI [3-iodo-2-propynyl butylcarbamate (IPBC)] | 85.6 ± 1.4% | 93.66 ± 0.73%
O=C1OCCN1/N=C/c1ccc([N+](=O)[O-])o1 [Furazolidone] + CCCCNC(=O)OCC#CI [3-iodo-2-propynyl butylcarbamate (IPBC)] | 76.2 ± 8.6% | 88.9 ± 5.2%
CC(=O)c1ccc2c(c1)N(CCCN(C)C)c1ccccc1S2 [Acetopromazine maleate salt] + CCCCNC(=O)OCC#CI [3-iodo-2-propynyl butylcarbamate (IPBC)] | 70.84 ± 0.32% | 91.6 ± 0.94%
COc1ccc(C(=O)NCc2cccnc2)cc1C(=O)NCc1cccnc1 [Picotamide monohydrate] + CCCCNC(=O)OCC#CI [3-iodo-2-propynyl butylcarbamate (IPBC)] | 91.2 ± 5.1% | 97 ± 3.9%
C[C@H](O)C(=O)Nc1c(I)c(C(=O)NC(CO)CO)c(I)c(C(=O)NC(CO)CO)c1I [Iopamidol] + CCCCNC(=O)OCC#CI [3-iodo-2-propynyl butylcarbamate (IPBC)] | 101 ± 5.7% | 101 ± 3.8%
